Data taken from PubChem BioAssay (NCI).
This is part of a sample that, as a whole, favours compounds with a hit. Of some 79,000 tested, about 15% had one in any assay. A number with no mark means an inactive call. Calls of active or inactive are those of the source. No stated cut-off is given here; in the data, active means growth inhibition above about 70%; inactive means the rest.

Test: NCI Yeast Anticancer Drug Screen. Data for the rad50 strain (AID 155);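 further: 0% = growth of vehicle-only cultures of the same strain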
Conditions: S. cerevisiae rad50 strain growth inhibition; at 50.0 µM; hits give high values
Outline: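 A DNA repair-deficient yeast mutant serves as the test organism; compound-induced growth inhibition is calculated against vehicle-treated cells.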

Row | SMILES | growth inhibition
1 | Clc1ccc(-c2nc3ccc(Cl)cc3[nH]2)cc1 | 76.8% (active)
2 | O=C1c2ccccc2NC(=O)C2C1C(c1ccccc1)CC2(O)c1ccccc1 (stereo not given) | 62.5%
3 | COc1ccc(CC2C(=O)NC(C)C(=O)N(C)C3Cc4ccc(cc4)Oc4cc(ccc4O)CC(C(=O)NC(C)C(=O)NC(C)C(=O)N2C)N(C)C3=O)cc1 (stereo not given) | 61.1%
4 | O=C1c2cccnc2-c2nccc3c2c1nc1cc(Br)ccc13 | 88.7% (active)
5 | CCN(C(=O)O)c1ccc(/C=C/c2ccnc3ccccc23)cc1 | 2.4%
6 | O=C(/C=C/c1cccc(Cl)c1)c1ccccc1 | 95.7% (active)
7 | O.O.O=C(O)C(O)C(O)C(OC1OC(CO)C(O)C(O)C1O)C(O)CO.O=C(O)C(O)C(O)C(OC1OC(CO)C(O)C(O)C1O)C(O)CO.[NH-]C1CCCCC1[NH-].[Pt+2] (stereo not given) | 95.1% (active)
8 | O=C(N=c1sc2ccccc2s1)N=c1sc2ccccc2s1 | 45.9%
9 | Cc1ccsc1/C=N/Nc1ccc2ccccc2n1 | 78% (active)
10 | CC(C)(C)C1=NC(=S)SC2=NC(=O)C3(NN21)c1ccccc1-c1ccccc13 | 90.9% (active)
11 | COC(=O)c1ccc(OC)cc1 | 49.9%
12 | Cc1ccc(/C=C2\CN(C)CC3=C2NC(=S)NC3c2ccc(C)cc2)cc1 (stereo not given) | 30.2%
13 | O=C1NC(=O)/C(=C/C=C/c2ccccc2)S1 | 40.9%
14 | Nc1ccc(Cc2ccc(N)cc2[N+](=O)[O-])c([N+](=O)[O-])c1 | 14.6%
15 | COc1ccccc1/C=C\C(=O)c1ccccc1 | 98.7% (active)
16 | NNC(=S)NN/C=C(\C=Nc1ccccc1)[N+](=O)[O-] | 69.8%
17 | CCCCCCCCCCCCCCCCCO | 71% (active)
18 | COc1cc(C(c2cc3c(cc2O)OCO3)N2CCOCC2)cc(OC)c1OC (stereo not given) | 35.5%
19 | O=C1OCc2cccc3cccc1c23 | 88.5% (active)
20 | CSC(=S)NNC(C)c1nccc2ccccc12 (stereo not given) | 97.8% (active)

Row | SMILES | growth inhibition
21 | N#Cc1c(Cl)nc2ccccc2c1N=[N+]=[N-] | 50.6%
22 | CC(C)(C)CC(C)(C)c1ccc(OCCSC(=N)N)cc1 | 99.3% (active)
23 | COC1CCC(O)C(CO)O1 (stereo not given) | 99.5% (active)
24 | CC(=O)N(C1=C(Cl)C(=O)c2ccccc2C1=O)c1ccc(Cl)cc1 | 97.8% (active)
25 | Cc1nc(N2N=C(c3ccc(Cl)cc3)CCC2=O)sc1[N+](=O)[O-] | 85% (active)
26 | Cn1c2c(c3ccccc31)CCN1C[C@@H]3CCCC[C@H]3C[C@@H]21 | 65%
27 | Cn1cc(NC(=O)Nc2cc(C(=O)Nc3cc(C(=O)Nc4ccc5cc(S(=O)(=O)O)cc(S(=O)(=O)O)c5c4)n(C)c3)n(C)c2)cc1C(=O)Nc1cc(C(=O)Nc2ccc3cc(S(=O)(=O)O)cc(S(=O)(=O)O)c3c2)n(C)c1 | 91% (active)
28 | CC(=O)Oc1c(Cl)cc(Cl)cc1C(c1cc(Cl)cc(Cl)c1OC(C)=O)C(Cl)(Cl)Cl | 90.8% (active)
29 | CCCCCc1ccc2cc(C(=O)O)[nH]c2c1 | 96.7% (active)
30 | C/C(=N/O)c1cc([N+](=O)[O-])c(O)cc1O | 86.7% (active)
31 | CCOC(=O)CNC(=O)Sc1ccc(C(C)(C)C)cc1C | 0.05%
32 | S=C(N/N=C1\C=Cc2ccccc2C1)N/N=C1\C=Cc2ccccc2C1 | 55.5%
33 | Cc1cccc(Nc2c3c(nc4ccccc24)CCCCC3)c1 | 90% (active)
34 | Cc1ccc(NS(=O)(=O)c2ccc(C)cc2)cc1 | 37.6%
35 | CCOC(=O)C(=CNC(=S)Nc1c(CC)cccc1C(C)(C)C)C(=O)OCC | 85.2% (active)
36 | COC1/C=C/OC2(C)Oc3c(C)c(OC(C)=O)c4c(c3C2=O)C(=O)C=C(NC(=O)/C(C)=C\C=C\C(C)C(O)C(C)C(O)C(C)C(OC(C)=O)C1C)C4=O (stereo not given) | 53.4%
37 | O=C(O)c1ccc(/C=C2\COc3ccccc3C2=O)cc1 | 62.6%
38 | Cc1c2c(c(C)c3ccncc13)S(=O)(=O)c1ccccc1-2 | 94.3% (active)
39 | Oc1c(Cl)cc(Cl)c2cccnc12 | 98.8% (active)
40 | Cc1ccc(S(=O)(=O)Nc2ccc3c(c2)C(=O)c2ccccc2-3)cc1 | 91.7% (active)

Test: NCI Yeast Anticancer Drug Screen. Data for the mec2-1 strain (AID 157)
Conditions: S. cerevisiae mec2-1 strain, at 5.0 µM (retest, dose inferred, filed as 0.5), hits give high values
Outline: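 Each compound was tested on mec2-1 yeast, a strain altered in DNA damage repair or cell cycle control. Growth inhibition is reported relative to vehicle.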

Row | SMILES | growth inhibition
41 | Clc1ccc(-c2nc3ccc(Cl)cc3[nH]2)cc1 | -3%
42 | O=C1c2ccccc2NC(=O)C2C1C(c1ccccc1)CC2(O)c1ccccc1 (stereo not given) | 7%
43 | COc1ccc(CC2C(=O)NC(C)C(=O)N(C)C3Cc4ccc(cc4)Oc4cc(ccc4O)CC(C(=O)NC(C)C(=O)NC(C)C(=O)N2C)N(C)C3=O)cc1 (stereo not given) | 25%
44 | O=C1c2cccnc2-c2nccc3c2c1nc1cc(Br)ccc13 | 44%
45 | CCN(C(=O)O)c1ccc(/C=C/c2ccnc3ccccc23)cc1 | -16%
46 | O=C(/C=C/c1cccc(Cl)c1)c1ccccc1 | -9%
47 | O.O.O=C(O)C(O)C(O)C(OC1OC(CO)C(O)C(O)C1O)C(O)CO.O=C(O)C(O)C(O)C(OC1OC(CO)C(O)C(O)C1O)C(O)CO.[NH-]C1CCCCC1[NH-].[Pt+2] (stereo not given) | -6%
48 | O=C(N=c1sc2ccccc2s1)N=c1sc2ccccc2s1 | 35%
49 | Cc1ccsc1/C=N/Nc1ccc2ccccc2n1 | 20%
50 | CC(C)(C)C1=NC(=S)SC2=NC(=O)C3(NN21)c1ccccc1-c1ccccc13 | -6%
51 | COC(=O)c1ccc(OC)cc1 | 3%
52 | Cc1ccc(/C=C2\CN(C)CC3=C2NC(=S)NC3c2ccc(C)cc2)cc1 (stereo not given) | 18%
53 | O=C1NC(=O)/C(=C/C=C/c2ccccc2)S1 | 13%
54 | Nc1ccc(Cc2ccc(N)cc2[N+](=O)[O-])c([N+](=O)[O-])c1 | 5%
55 | COc1ccccc1/C=C\C(=O)c1ccccc1 | 1%
56 | NNC(=S)NN/C=C(\C=Nc1ccccc1)[N+](=O)[O-] | -29%
57 | CCCCCCCCCCCCCCCCCO | -3%
58 | COc1cc(C(c2cc3c(cc2O)OCO3)N2CCOCC2)cc(OC)c1OC (stereo not given) | -23%
59 | O=C1OCc2cccc3cccc1c23 | 9%
60 | CSC(=S)NNC(C)c1nccc2ccccc12 (stereo not given) | -3%

Row | SMILES | growth inhibition
61 | N#Cc1c(Cl)nc2ccccc2c1N=[N+]=[N-] | -19%
62 | CC(C)(C)CC(C)(C)c1ccc(OCCSC(=N)N)cc1 | 99% (active)
63 | COC1CCC(O)C(CO)O1 (stereo not given) | 100% (active)
64 | CC(=O)N(C1=C(Cl)C(=O)c2ccccc2C1=O)c1ccc(Cl)cc1 | 99% (active)
65 | Cc1nc(N2N=C(c3ccc(Cl)cc3)CCC2=O)sc1[N+](=O)[O-] | 13%
66 | Cn1c2c(c3ccccc31)CCN1C[C@@H]3CCCC[C@H]3C[C@@H]21 | 0%
67 | Cn1cc(NC(=O)Nc2cc(C(=O)Nc3cc(C(=O)Nc4ccc5cc(S(=O)(=O)O)cc(S(=O)(=O)O)c5c4)n(C)c3)n(C)c2)cc1C(=O)Nc1cc(C(=O)Nc2ccc3cc(S(=O)(=O)O)cc(S(=O)(=O)O)c3c2)n(C)c1 | 36%
68 | CC(=O)Oc1c(Cl)cc(Cl)cc1C(c1cc(Cl)cc(Cl)c1OC(C)=O)C(Cl)(Cl)Cl | 2%
69 | CCCCCc1ccc2cc(C(=O)O)[nH]c2c1 | 3%
70 | C/C(=N/O)c1cc([N+](=O)[O-])c(O)cc1O | -10%
71 | CCOC(=O)CNC(=O)Sc1ccc(C(C)(C)C)cc1C | 22%
72 | S=C(N/N=C1\C=Cc2ccccc2C1)N/N=C1\C=Cc2ccccc2C1 | -4%
73 | Cc1cccc(Nc2c3c(nc4ccccc24)CCCCC3)c1 | -2%
74 | Cc1ccc(NS(=O)(=O)c2ccc(C)cc2)cc1 | -8%
75 | CCOC(=O)C(=CNC(=S)Nc1c(CC)cccc1C(C)(C)C)C(=O)OCC | -13%
76 | COC1/C=C/OC2(C)Oc3c(C)c(OC(C)=O)c4c(c3C2=O)C(=O)C=C(NC(=O)/C(C)=C\C=C\C(C)C(O)C(C)C(O)C(C)C(OC(C)=O)C1C)C4=O (stereo not given) | -44%
77 | O=C(O)c1ccc(/C=C2\COc3ccccc3C2=O)cc1 | 14%
78 | Cc1c2c(c(C)c3ccncc13)S(=O)(=O)c1ccccc1-2 | 52%
79 | Oc1c(Cl)cc(Cl)c2cccnc12 | 31%
80 | Cc1ccc(S(=O)(=O)Nc2ccc3c(c2)C(=O)c2ccccc2-3)cc1 | 6%
